Compounds without any hit were thinned out: in the full panel of roughly 83,000, 20% have a hit.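 Negative percent growth values reflect cell death: -40 means 40% of the cells present at the start died, and -100 means all died.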 Unmarked numbers belong to inactive results. Calls of active or inactive are those of the source. Rule for the calls: active = growth percent below 10; inactive = the rest.
Tests used:
Assay in all cases: NCI-60 one-dose screen, 48 h (100 = growth as untreated, 0 = no growth, -100 = all killed)
Details in all cases: 10 µM
[1] = test system: HCT-15 colon
[2] = test system: HT29 colon
[3] = test system: SNB-75 CNS
[4] = test system: SNB-19 CNS
[5] = test system: U251 CNS
[6] = test system: PC-3 prostate
[7] = test system: SK-MEL-5 melanoma
[8] = test system: LOX IMVI melanoma
[9] = test system: SK-MEL-28 melanoma
[10] = test system: SK-MEL-2 melanoma
[11] = test system: EKVX NSCLC
[12] = test system: SN12C renal
[13] = test system: TK-10 renal
[14] = test system: ACHN renal
[15] = test system: CAKI-1 renal
[16] = test system: A498 renal
[17] = test system: CCRF-CEM leukemia
[18] = test system: MOLT-4 leukemia
[19] = test system: UO-31 renal

CCN(CC)CCCC(C)Nc1c2ccc(Cl)cc2nc2ccc(OC)cc12 (configuration not stated)
growth [1]: 14.2%
growth [2]: -30.3% (active)
growth [3]: 16.3%
growth [4]: 35.4%
growth [5]: 11.4%
growth [6]: 35%
growth [7]: -87.5% (active)
growth [8]: -48.1% (active)
growth [9]: -57.6% (active)
growth [10]: 57.6%
growth [11]: 49%
growth [12]: 33.2%
growth [13]: 23.9%
growth [14]: 14.2%
growth [15]: 1.55% (active)
growth [16]: 74%
growth [17]: 39.4%
growth [18]: 15.5%

COc1cccc(-c2nc3sccn3c2-c2cccc(S(C)(=O)=O)c2)c1
growth [1]: 95.3%
growth [2]: 118%
growth [3]: 95.1%
growth [4]: 99.2%
growth [5]: 106%
growth [6]: 94.7%
growth [7]: 94.8%
growth [8]: 88.6%
growth [9]: 112%
growth [10]: 115%
growth [11]: 78.4%
growth [19]: 73.1%
growth [13]: 102%
growth [14]: 96.2%
growth [15]: 82.2%
growth [16]: 106%
growth [17]: 98.2%
growth [18]: 104%

CC(=O)/C(=C/c1ccc(Br)cc1)C(=O)c1ccccc1
growth [1]: 46.6%
growth [2]: 76.6%
growth [3]: 84.5%
growth [4]: 90.6%
growth [5]: 66.9%
growth [6]: 80.6%
growth [7]: 66.3%
growth [8]: -61.9% (active)
growth [10]: 107%
growth [12]: 69.1%
growth [19]: 57.4%
growth [14]: 56.1%
growth [15]: 80.2%
growth [16]: 91.6%
growth [17]: -7.34% (active)
growth [18]: -5.12% (active)

CC1CCCC(C(=O)O)C1C(=O)O (configuration not stated)
growth [1]: 102%
growth [2]: 98.8%
growth [3]: 100%
growth [4]: 101%
growth [5]: 86%
growth [6]: 76%
growth [7]: 102%
growth [8]: 98%
growth [9]: 111%
growth [10]: 93.4%
growth [11]: 95.4%
growth [19]: 92.7%
growth [13]: 93.8%
growth [14]: 105%
growth [15]: 97.2%
growth [16]: 95.8%
growth [17]: 99.3%
growth [18]: 77.6%

CCN(CC)CCOC(=O)c1cc(OCc2ccccc2)c(OCc2ccccc2)c(OCc2ccccc2)c1
growth [1]: 13.1%
growth [2]: 7.14% (active)
growth [3]: 72.1%
growth [4]: 56.9%
growth [5]: 18.3%
growth [6]: 49.6%
growth [7]: 63.3%
growth [8]: -16.9% (active)
growth [9]: 63.2%
growth [10]: 78.5%
growth [11]: 47.7%
growth [19]: 50.7%
growth [13]: 78.3%
growth [14]: 71.9%
growth [15]: 50.4%
growth [16]: 68.8%
growth [17]: 37%
growth [18]: 8.5% (active)

COc1cccc(N=Nc2cccc(OC)c2)c1
growth [1]: 91.1%
growth [2]: 94.9%
growth [3]: 102%
growth [4]: 97%
growth [5]: 79.4%
growth [6]: 67.7%
growth [7]: 99.1%
growth [8]: 96.7%
growth [9]: 99.6%
growth [10]: 94.4%
growth [11]: 83.5%
growth [19]: 88.2%
growth [13]: 95.9%
growth [14]: 93%
growth [16]: 86.4%
growth [17]: 90.8%
growth [18]: 79.5%

CCn1c(SCc2ccc(C)cc2)nnc1-c1nn(-c2ccc(Cl)cc2Cl)c(-c2ccc(Cl)cc2)c1C
growth [1]: 11.6%
growth [2]: 2.65% (active)
growth [3]: 23.3%
growth [4]: 22.1%
growth [5]: 14.4%
growth [6]: 5.63% (active)
growth [7]: -92.3% (active)
growth [8]: 7.19% (active)
growth [9]: 30.3%
growth [10]: 4.93% (active)
growth [11]: 10.4%
growth [12]: 1.66% (active)
growth [19]: 9.59% (active)
growth [13]: 18.1%
growth [14]: 2.32% (active)
growth [15]: 40.5%
growth [16]: 18.9%
growth [18]: 2.46% (active)

Nc1nccc(OCCO)n1
growth [1]: 98.4%
growth [2]: 88.3%
growth [3]: 89.5%
growth [4]: 101%
growth [5]: 107%
growth [6]: 103%
growth [7]: 99.2%
growth [8]: 97.5%
growth [11]: 97.8%
growth [12]: 107%
growth [19]: 91%
growth [13]: 90%
growth [14]: 108%
growth [16]: 114%
growth [17]: 113%
growth [18]: 99.9%

Cc1ccc(N=Nc2ccccc2)cc1
growth [1]: 99.5%
growth [2]: 92.3%
growth [3]: 105%
growth [4]: 102%
growth [5]: 101%
growth [6]: 78.1%
growth [7]: 102%
growth [8]: 103%
growth [9]: 102%
growth [10]: 97.6%
growth [11]: 94.8%
growth [19]: 94.8%
growth [13]: 95.1%
growth [14]: 107%
growth [15]: 96.4%
growth [16]: 104%
growth [17]: 99%
growth [18]: 95.5%

CCn1cc(C(=O)O)c(=O)c2cc(F)c(N3CCNCC3)cc21
growth [1]: 102%
growth [2]: 109%
growth [3]: 98.2%
growth [4]: 101%
growth [5]: 101%
growth [6]: 102%
growth [7]: 99.3%
growth [8]: 98.7%
growth [9]: 115%
growth [10]: 113%
growth [11]: 102%
growth [12]: 106%
growth [13]: 116%
growth [14]: 95.5%
growth [15]: 96.5%
growth [16]: 117%
growth [17]: 102%
growth [18]: 93.5%

COc1cc2cc(Oc3ccc(NC(=O)Nc4ccc(Cl)c(Cl)c4)cc3)c(C)nc2cc1OC
growth [1]: 18.9%
growth [2]: 10.9%
growth [3]: 22.4%
growth [4]: 28.6%
growth [5]: -32.3% (active)
growth [6]: 4.12% (active)
growth [7]: -35% (active)
growth [8]: 23.1%
growth [9]: 44.6%
growth [10]: -7.82% (active)
growth [11]: 21%
growth [12]: 22.1%
growth [19]: 3.69% (active)
growth [14]: 16.4%
growth [15]: 21.7%
growth [16]: 35.8%
growth [17]: 13.3%
growth [18]: 3.69% (active)

C=CCN(CC=C)C(=O)[C@H](CC)[C@@H]1CC[C@@H](C)[C@@H]([C@H](C)[C@@H](O)[C@@H](C)C(=O)[C@H](CC)C2O[C@]3(C=C[C@@H](O)[C@]4(CC[C@@](C)([C@H]5CC[C@](O)(CC)[C@H](C)O5)O4)O3)[C@H](C)C[C@@H]2C)O1 (some centres not stated)
growth [1]: 4.64% (active)
growth [2]: 9.13% (active)
growth [3]: -7.45% (active)
growth [4]: 14.2%
growth [5]: 18.9%
growth [6]: 2.56% (active)
growth [7]: -85.2% (active)
growth [8]: 17%
growth [9]: 33.9%
growth [10]: -7.12% (active)
growth [11]: -5.86% (active)
growth [19]: -12.6% (active)
growth [13]: 16.2%
growth [14]: 5.93% (active)
growth [15]: 1.41% (active)
growth [16]: -2.03% (active)
growth [18]: 19.4%

COC(=O)CC[C@@H](C)[C@H]1CC[C@H]2[C@@H]3CC[C@@H]4C[C@H](O)CC[C@]4(C)[C@H]3C[C@H](O)[C@]12C
growth [1]: 92.4%
growth [2]: 89%
growth [3]: 91.4%
growth [4]: 105%
growth [5]: 98.6%
growth [6]: 67.7%
growth [7]: 88.5%
growth [8]: 93.6%
growth [9]: 118%
growth [11]: 103%
growth [12]: 97.8%
growth [13]: 92.7%
growth [14]: 99.1%
growth [16]: 119%
growth [18]: 76.4%

COc1ccc(N=Nc2cc(OC)c(OC)c(OC)c2)cc1
growth [1]: 82%
growth [2]: 69.1%
growth [3]: 78.7%
growth [4]: 89%
growth [5]: 79.5%
growth [6]: 67.2%
growth [7]: 80%
growth [8]: 79%
growth [9]: 92%
growth [10]: 74.1%
growth [11]: 77.3%
growth [19]: 58.6%
growth [13]: 84.7%
growth [14]: 80.2%
growth [15]: 70.2%
growth [16]: 73.5%
growth [17]: 65.6%
growth [18]: 78%

COc1ccc2nc(-c3ccc(Cl)cc3)cc(-c3nnc(SC/C(=N\O)c4ccccc4)n3-c3ccccc3)c2c1
growth [1]: 84.4%
growth [2]: 71.8%
growth [3]: 102%
growth [4]: 104%
growth [5]: 85.8%
growth [6]: 54.1%
growth [7]: 79.1%
growth [8]: 76.1%
growth [10]: 89.9%
growth [11]: 96.2%
growth [12]: 95.8%
growth [19]: 78.2%
growth [13]: 111%
growth [14]: 90.2%
growth [16]: 96.3%
growth [17]: 59.3%
growth [18]: 47.5%

CN1C(=O)C2(Nc3cc(Cl)ccc3S2)c2cc(Cl)ccc21 (configuration not stated)
growth [1]: 76.7%
growth [2]: 101%
growth [3]: 69.2%
growth [4]: 97.2%
growth [5]: 93.2%
growth [6]: 73.7%
growth [7]: 84.9%
growth [8]: 78.8%
growth [9]: 101%
growth [10]: 108%
growth [11]: 79.2%
growth [12]: 82.2%
growth [19]: 56.9%
growth [13]: 125%
growth [14]: 92.3%
growth [15]: 82.2%
growth [16]: 73%
growth [17]: 71.6%
growth [18]: 82.5%

COc1cc(Cc2cc(-c3ccccc3)n[nH]c2=O)cc(OC)c1OC
growth [1]: 34.5%
growth [2]: 18.3%
growth [3]: 55.5%
growth [4]: 62.9%
growth [5]: 48.7%
growth [6]: 61.9%
growth [7]: 50.4%
growth [8]: 45.5%
growth [9]: 70%
growth [10]: 56.6%
growth [11]: 43.6%
growth [12]: 72.9%
growth [19]: 58.3%
growth [13]: 75.5%
growth [14]: 86.4%
growth [15]: 64.6%
growth [16]: 69%
growth [18]: 30.9%

From PubChem BioAssay (NCI)
